Assays:
Test in all cases: DAPPL (digital affinity profiling via proximity ligation, sequencing); 10 mM Tris-HCl pH 7.5, 50 mM NaCl, 1 mM DTT, 4% glycerol, room temperature, 30 min; GST-TFs on glutathione beads, 16-mer random dsDNA library, 0.1% formaldehyde crosslink after washing; high values mean tight binding
Settings in all cases: protein: recombinant; tags: N-terminal GST; dsDNA, one strand shown
FLI1 = molecular target: T1, FLI1 (Homo sapiens, UniProt Q01543 1-452)
T1 sequence: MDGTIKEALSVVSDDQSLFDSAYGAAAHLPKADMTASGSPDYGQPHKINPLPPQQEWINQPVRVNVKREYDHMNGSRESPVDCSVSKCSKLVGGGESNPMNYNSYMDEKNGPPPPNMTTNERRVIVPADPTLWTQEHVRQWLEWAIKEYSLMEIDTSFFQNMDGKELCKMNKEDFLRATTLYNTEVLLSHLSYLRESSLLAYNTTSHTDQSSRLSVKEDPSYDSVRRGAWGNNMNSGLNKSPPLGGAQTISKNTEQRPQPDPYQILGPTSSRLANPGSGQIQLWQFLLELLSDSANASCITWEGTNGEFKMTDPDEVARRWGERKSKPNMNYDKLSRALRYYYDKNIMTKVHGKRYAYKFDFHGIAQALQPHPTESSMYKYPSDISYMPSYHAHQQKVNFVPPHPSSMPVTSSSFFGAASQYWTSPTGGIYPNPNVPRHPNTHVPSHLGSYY
Procedure, shortened: (§1)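 GST fusions of human transcription factors were expressed in yeast and captured with glutathione beads. Once given DNA barcodes and pooled alongside a tag-only sample, they were incubated for 30 min at room temperature with 200 nmole of a random double-stranded 16-mer DNA library in Tris/NaCl/DTT/glycerol buffer, then washed, crosslinked (0.1% formaldehyde), proximity-ligated, PCR-amplified and sequenced on an Illumina NextSeq500. The binding signal of each hexamer is its read frequency for a factor divided by its frequency for the tag-only sample.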

ELK1 = molecular target: T2, ELK1 (Homo sapiens, UniProt P19419 1-428)
T2 sequence: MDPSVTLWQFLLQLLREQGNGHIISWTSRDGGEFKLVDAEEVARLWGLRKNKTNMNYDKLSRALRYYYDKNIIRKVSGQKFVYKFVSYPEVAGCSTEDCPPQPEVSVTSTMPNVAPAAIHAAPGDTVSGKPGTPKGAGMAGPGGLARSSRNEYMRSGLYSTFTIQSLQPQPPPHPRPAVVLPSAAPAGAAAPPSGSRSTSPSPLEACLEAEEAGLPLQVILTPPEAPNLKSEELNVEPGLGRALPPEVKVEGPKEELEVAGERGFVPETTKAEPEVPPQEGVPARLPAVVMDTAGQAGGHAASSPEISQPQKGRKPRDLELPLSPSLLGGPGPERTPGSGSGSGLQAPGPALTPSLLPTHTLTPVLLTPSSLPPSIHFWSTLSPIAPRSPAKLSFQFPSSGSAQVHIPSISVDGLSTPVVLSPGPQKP
Procedure, shortened: as §1

GABPA = molecular target: T3, GABPA (Homo sapiens, UniProt Q06546 1-454)
T3 sequence: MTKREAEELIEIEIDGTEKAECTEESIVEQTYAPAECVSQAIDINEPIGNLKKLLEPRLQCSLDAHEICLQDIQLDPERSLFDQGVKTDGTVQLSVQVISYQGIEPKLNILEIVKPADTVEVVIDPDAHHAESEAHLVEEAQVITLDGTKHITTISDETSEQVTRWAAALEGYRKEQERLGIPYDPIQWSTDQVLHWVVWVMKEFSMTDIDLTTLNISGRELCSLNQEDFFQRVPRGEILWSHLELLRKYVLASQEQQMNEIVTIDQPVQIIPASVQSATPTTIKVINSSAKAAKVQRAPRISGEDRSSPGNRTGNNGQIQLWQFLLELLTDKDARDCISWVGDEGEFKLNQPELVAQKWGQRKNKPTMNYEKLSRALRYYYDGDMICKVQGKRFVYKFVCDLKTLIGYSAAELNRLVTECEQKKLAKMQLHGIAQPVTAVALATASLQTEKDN
Procedure, shortened: as §1

ERG = molecular target: T4, ERG (Homo sapiens, UniProt P11308 1-479)
T4 sequence: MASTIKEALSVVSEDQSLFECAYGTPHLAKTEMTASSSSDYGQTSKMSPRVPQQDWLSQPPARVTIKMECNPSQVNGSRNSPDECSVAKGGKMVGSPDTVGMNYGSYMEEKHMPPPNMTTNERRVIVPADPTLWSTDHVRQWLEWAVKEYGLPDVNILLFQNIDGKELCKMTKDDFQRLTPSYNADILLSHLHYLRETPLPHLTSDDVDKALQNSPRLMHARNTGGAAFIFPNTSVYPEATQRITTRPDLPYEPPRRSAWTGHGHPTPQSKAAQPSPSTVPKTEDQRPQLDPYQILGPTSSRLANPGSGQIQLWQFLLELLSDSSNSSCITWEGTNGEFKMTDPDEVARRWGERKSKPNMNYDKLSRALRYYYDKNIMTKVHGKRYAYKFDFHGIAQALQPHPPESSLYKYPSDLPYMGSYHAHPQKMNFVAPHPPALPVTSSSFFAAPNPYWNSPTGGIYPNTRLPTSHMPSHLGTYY
Procedure, shortened: as §1

ELF1 = ELF1 (Homo sapiens, UniProt P32519 1-619)
Procedure, shortened: as §1

EHF = molecular target: T5, EHF (Homo sapiens, UniProt Q9NZC4 1-300)
T5 sequence: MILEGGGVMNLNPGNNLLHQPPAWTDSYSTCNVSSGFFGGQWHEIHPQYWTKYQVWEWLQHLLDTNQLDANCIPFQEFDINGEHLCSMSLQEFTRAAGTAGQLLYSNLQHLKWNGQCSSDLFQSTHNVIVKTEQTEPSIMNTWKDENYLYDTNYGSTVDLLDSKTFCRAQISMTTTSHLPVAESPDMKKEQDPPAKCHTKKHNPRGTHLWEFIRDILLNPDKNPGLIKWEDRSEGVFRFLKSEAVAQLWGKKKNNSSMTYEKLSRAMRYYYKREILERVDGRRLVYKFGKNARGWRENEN
Procedure, shortened: as §1

SPI1 = SPI1 (Homo sapiens, UniProt P17947 1-270)
Procedure, shortened: as §1

SPIB = SPIB (Homo sapiens, UniProt Q01892 1-262)
Procedure, shortened: as §1

ELK3 = molecular target: T6, ELK3 (Homo sapiens, UniProt P41970 1-407)
T6 sequence: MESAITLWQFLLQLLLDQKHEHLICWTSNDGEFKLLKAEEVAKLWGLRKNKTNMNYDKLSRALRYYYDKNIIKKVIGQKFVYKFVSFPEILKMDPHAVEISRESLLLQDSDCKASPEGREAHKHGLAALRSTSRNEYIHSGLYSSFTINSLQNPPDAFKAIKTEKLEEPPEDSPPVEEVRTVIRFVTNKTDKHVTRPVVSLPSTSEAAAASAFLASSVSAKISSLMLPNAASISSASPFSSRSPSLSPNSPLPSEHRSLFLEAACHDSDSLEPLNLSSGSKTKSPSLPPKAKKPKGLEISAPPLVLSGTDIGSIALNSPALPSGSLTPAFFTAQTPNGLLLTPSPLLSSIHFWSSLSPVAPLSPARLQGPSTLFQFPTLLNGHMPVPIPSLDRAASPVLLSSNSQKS
Procedure, shortened: as §1

ELF1, sequence (P32519 whole entry): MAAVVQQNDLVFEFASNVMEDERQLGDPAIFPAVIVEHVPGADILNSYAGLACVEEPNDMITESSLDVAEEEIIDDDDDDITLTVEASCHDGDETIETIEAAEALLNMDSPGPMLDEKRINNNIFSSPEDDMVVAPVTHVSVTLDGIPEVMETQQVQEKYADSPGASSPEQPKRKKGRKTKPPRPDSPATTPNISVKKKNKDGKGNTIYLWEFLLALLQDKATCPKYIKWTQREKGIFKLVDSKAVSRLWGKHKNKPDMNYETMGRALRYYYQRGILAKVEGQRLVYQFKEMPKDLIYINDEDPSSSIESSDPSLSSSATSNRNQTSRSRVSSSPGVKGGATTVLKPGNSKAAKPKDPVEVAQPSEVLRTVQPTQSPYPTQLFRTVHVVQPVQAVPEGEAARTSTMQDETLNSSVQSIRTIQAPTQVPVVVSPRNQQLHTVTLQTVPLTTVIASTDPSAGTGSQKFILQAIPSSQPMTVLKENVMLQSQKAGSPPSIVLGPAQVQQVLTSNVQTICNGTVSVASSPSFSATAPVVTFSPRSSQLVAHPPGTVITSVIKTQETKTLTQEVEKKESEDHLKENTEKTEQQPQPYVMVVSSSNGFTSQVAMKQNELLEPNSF
SPIB, sequence (Q01892 whole entry): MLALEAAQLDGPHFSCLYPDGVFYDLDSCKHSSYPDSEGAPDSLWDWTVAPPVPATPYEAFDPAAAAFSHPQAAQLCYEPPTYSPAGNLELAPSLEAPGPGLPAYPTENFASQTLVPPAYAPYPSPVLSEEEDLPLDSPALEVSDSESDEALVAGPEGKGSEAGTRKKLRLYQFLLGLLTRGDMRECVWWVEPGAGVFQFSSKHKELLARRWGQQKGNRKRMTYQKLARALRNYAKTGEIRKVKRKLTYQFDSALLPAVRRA

Sequence | binding signal (FLI1) | binding signal (ELK1) | binding signal (GABPA) | binding signal (ERG) | binding signal (ELF1) | binding signal (EHF) | binding signal (SPI1) | binding signal (SPIB) | binding signal (ELK3)
CGCTCA | 1.13 fold enrichment (6-mer frequency, TF over GST control) | 1.21 fold enrichment (6-mer frequency, TF over GST control) | 1.16 fold enrichment (6-mer frequency, TF over GST control) | 1.25 fold enrichment (6-mer frequency, TF over GST control) | 1.13 fold enrichment (6-mer frequency, TF over GST control) | 1.18 fold enrichment (6-mer frequency, TF over GST control) | 1.16 fold enrichment (6-mer frequency, TF over GST control) | 1.16 fold enrichment (6-mer frequency, TF over GST control) | 1.13 fold enrichment (6-mer frequency, TF over GST control)
ACTACA | 1.32 fold enrichment (6-mer frequency, TF over GST control) | 1.21 fold enrichment (6-mer frequency, TF over GST control) | 1.32 fold enrichment (6-mer frequency, TF over GST control) | 1.16 fold enrichment (6-mer frequency, TF over GST control) | 1.19 fold enrichment (6-mer frequency, TF over GST control) | 1.15 fold enrichment (6-mer frequency, TF over GST control) | 1.13 fold enrichment (6-mer frequency, TF over GST control) | 1.28 fold enrichment (6-mer frequency, TF over GST control) | 1.11 fold enrichment (6-mer frequency, TF over GST control)
TCTCAT | 1.3 fold enrichment (6-mer frequency, TF over GST control) | 1.36 fold enrichment (6-mer frequency, TF over GST control) | 1.34 fold enrichment (6-mer frequency, TF over GST control) | 1.2 fold enrichment (6-mer frequency, TF over GST control) | 1.36 fold enrichment (6-mer frequency, TF over GST control) | 1.31 fold enrichment (6-mer frequency, TF over GST control) | 1.37 fold enrichment (6-mer frequency, TF over GST control) | 1.33 fold enrichment (6-mer frequency, TF over GST control) | 1.29 fold enrichment (6-mer frequency, TF over GST control)
ACACTC | 1.04 fold enrichment (6-mer frequency, TF over GST control) | 1.1 fold enrichment (6-mer frequency, TF over GST control) | 1.15 fold enrichment (6-mer frequency, TF over GST control) | 1.08 fold enrichment (6-mer frequency, TF over GST control) | 1.12 fold enrichment (6-mer frequency, TF over GST control) | 1.14 fold enrichment (6-mer frequency, TF over GST control) | 1.09 fold enrichment (6-mer frequency, TF over GST control) | 1.15 fold enrichment (6-mer frequency, TF over GST control) | 1.19 fold enrichment (6-mer frequency, TF over GST control)
CCCCCA | 1.23 fold enrichment (6-mer frequency, TF over GST control) | 1.18 fold enrichment (6-mer frequency, TF over GST control) | 1.23 fold enrichment (6-mer frequency, TF over GST control) | 1.17 fold enrichment (6-mer frequency, TF over GST control) | 1.2 fold enrichment (6-mer frequency, TF over GST control) | 1.27 fold enrichment (6-mer frequency, TF over GST control) | 1.23 fold enrichment (6-mer frequency, TF over GST control) | 1.27 fold enrichment (6-mer frequency, TF over GST control) | 1.06 fold enrichment (6-mer frequency, TF over GST control)
CTAGTA | 1.08 fold enrichment (6-mer frequency, TF over GST control) | 1.03 fold enrichment (6-mer frequency, TF over GST control) | 1.08 fold enrichment (6-mer frequency, TF over GST control) | 1.06 fold enrichment (6-mer frequency, TF over GST control) | 1.15 fold enrichment (6-mer frequency, TF over GST control) | 1.08 fold enrichment (6-mer frequency, TF over GST control) | 1.13 fold enrichment (6-mer frequency, TF over GST control) | 1.1 fold enrichment (6-mer frequency, TF over GST control) | 1.17 fold enrichment (6-mer frequency, TF over GST control)
ACACAA | 1.14 fold enrichment (6-mer frequency, TF over GST control) | 1.17 fold enrichment (6-mer frequency, TF over GST control) | 1.12 fold enrichment (6-mer frequency, TF over GST control) | 1.17 fold enrichment (6-mer frequency, TF over GST control) | 1.23 fold enrichment (6-mer frequency, TF over GST control) | 1.21 fold enrichment (6-mer frequency, TF over GST control) | 1.17 fold enrichment (6-mer frequency, TF over GST control) | 1.21 fold enrichment (6-mer frequency, TF over GST control) | 1.19 fold enrichment (6-mer frequency, TF over GST control)
GAAGAA | 1.03 fold enrichment (6-mer frequency, TF over GST control) | 1.11 fold enrichment (6-mer frequency, TF over GST control) | 1.14 fold enrichment (6-mer frequency, TF over GST control) | 1.19 fold enrichment (6-mer frequency, TF over GST control) | 1.12 fold enrichment (6-mer frequency, TF over GST control) | 1.14 fold enrichment (6-mer frequency, TF over GST control) | 1.13 fold enrichment (6-mer frequency, TF over GST control) | 1.03 fold enrichment (6-mer frequency, TF over GST control) | 1.13 fold enrichment (6-mer frequency, TF over GST control)

Reference: PMC7862700, “An all-to-all approach to the identification of sequence-specific readers for epigenetic DNA modifications on cytosine”
